Only some compounds are listed: those with a hit (about 3.4% of all), similar ones and a draw of the others.
TEAD-YAP block: TEAD-YAP interaction inhibition. HEK-TIYL cells, TEAD-Gal4/YAP UAS-luciferase luminescence. inhibition, % at 9.12 µM. hit rate 1.4% among 640,000; in the data active means inhibition above about 32%;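 further: 0% = median of test compound wells and 100% = reference inhibitor wells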
GPR151 ag: activates the human receptor GPR151 | Q8TDV0 | PathHunter beta-arrestin GPR151 cells, luminescence | activation, % at 11.2 µM | hit rate 1% among 650,000; in the data active means activation above about 4.9%;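 further: 0% = median of compound wells and 100% = cells with positive control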
Target sequence (Q8TDV0 whole entry, looked up): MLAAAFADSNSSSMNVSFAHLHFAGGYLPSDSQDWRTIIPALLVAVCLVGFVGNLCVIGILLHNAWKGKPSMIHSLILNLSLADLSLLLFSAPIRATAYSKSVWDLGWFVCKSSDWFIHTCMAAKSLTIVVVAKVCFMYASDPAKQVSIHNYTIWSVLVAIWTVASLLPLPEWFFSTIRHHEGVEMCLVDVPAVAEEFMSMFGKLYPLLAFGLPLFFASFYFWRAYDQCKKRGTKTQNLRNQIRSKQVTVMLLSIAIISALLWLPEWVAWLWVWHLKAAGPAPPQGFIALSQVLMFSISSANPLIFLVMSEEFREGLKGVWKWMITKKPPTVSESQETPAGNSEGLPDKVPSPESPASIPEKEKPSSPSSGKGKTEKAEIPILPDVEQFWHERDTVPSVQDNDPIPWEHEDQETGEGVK
FBW7 activator: human FBW7 E3 ligase activation, primary screen. normalized activity (activation), % at 26.1 µM. Q969H0. AlphaScreen FBW7–phospho-cyclin E peptide binding, activator screen. hit rate 0.13% among 650,000; in the data active means normalized activity above about 1.9%;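 further: purified mutant Fbw7 with reduced substrate affinity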
MITF inh: human MITF inhibition, primary screen | hit rate 0.91% among 650,000 | AID 1259374 | inhibition, % at 2.6 µM | AlphaScreen MITF homodimerization, bead proximity signal | O75030; in the data active means inhibition above about 50%;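 further: 0% = vehicle wells with protein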
* marks the source's active call; other numbers are inactive results.

SMILES	TEAD-YAP block	GPR151 ag	FBW7 activator	MITF inh
O=C(NCc1ccncc1)c1ccc2cncc(-c3ccccc3)c2n1	71.1*	-0.4	-0.4	4.0
COc1cc(/C=C(\C#N)c2ccc([N+](=O)[O-])cc2)ccc1O	4.6	0.7	-0.1	-13.8
Cc1ccn2cc(-c3ccccc3Cl)nc2c1	70.7*	-6.5	0.2	11.2
Cc1ccc(-c2nn(CN3CCCc4ccccc43)c(=S)n2-c2ccccc2)cc1	48.7*	0.9	0.0	14.1
CCCC(=O)Nc1sc2c(c1C(N)=O)CCCCC2	4.1	0.0	0.2	22.6
Cc1nc(-c2ccc(Cl)cc2)nc2[nH]ccc(=O)c12	-60.5	-0.4	0.2	11.5
N/C(=N\N=C/c1ccc([N+](=O)[O-])cc1)N/N=C\c1ccc([N+](=O)[O-])cc1	0.2	0.4	4.3*	-16.3
Cc1ccccc1C(=O)N/N=C/c1ccc(O)c(Br)c1	71.1*	0.7	-1.1	0.3
Cc1ccc(C)c(S(=O)(=O)Nc2ccc(I)cc2)c1	46.6*	0.3	0.1	4.7
O=C(Cc1cccs1)N1CC[C@H]2[C@H](CCCN2C(=O)[C@H]2C[C@@H]3C=C[C@H]2C3)C1	-0.1	0.4	0.0	-11.0
CC(=O)Nc1nonc1-c1nc2ccccc2n1Cc1c(F)cccc1Cl	-6.1	-0.5	-0.2	2.9
COC(=O)C[C@](O)(CCCC(C)(C)O)C(=O)O[C@@H]1C(OC)=C[C@]23CCCN2CCc2cc4c(cc2[C@H]13)OCO4	99.5*	-1.5	0.8	2.6
CC1(C)CC(NC(=O)CCCCCN2C(=O)c3ccccc3C2=O)CC(C)(C)N1	1.1	0.5	0.0	-5.2
COCCn1c(=O)n(CC(=O)N2CCC(C(N)=O)CC2)c2cccnc21	5.1	-1.9	5.7*	3.3
O=C(Cn1c2ccccc2c(=O)c2ccccc21)Nc1ccc2c(c1)CCC2	-2.1	-0.2	0.0	13.3
CCCN1C(=O)c2ccc(C(=O)Nc3ccc(C(=O)O)cc3)cc2C1=O	53.1*	-0.6	0.0	18.0
CCCCOc1ccccc1NC(=O)Cn1c(-c2nonc2N)nc2ccccc21	54.5*	-0.6	0.3	-4.5
Cc1ccccc1-c1ccc(CN2CCC(=O)N(C)CC2)cc1	-20.0	2.4	-0.2	-5.3
COc1ccc(C2(C(=O)N3CCC(Nc4nc5c(c(=O)[nH]4)CCC5)CC3)CC2)cc1	0.8	-0.2	1.9*	-1.5
COc1ccc(-c2n[nH]c(=S)n2-c2cc(OC)ccc2OC)cc1	7.4	1.1	0.0	1.8
CCOC(=O)/C(C#N)=N/Nc1ccccc1C#N	-8.1	-1.0	0.0	52.5*
Cc1ccn2cc(-c3ccc(Cl)cc3)nc2c1	78.4*	-9.0	0.9	18.2
CCCNc1nc(-c2ccc(C(N)=O)cc2)nc2c1ncn2-c1ccsc1	51.9*	-1.1	0.1	7.1
O=C(CCCN1C(=O)c2ccccc2C1=O)N1CCN(c2ccc([N+](=O)[O-])cc2)CC1	3.0	-0.2	-0.2	-10.7
COc1ccc(-n2ncc3c(Nc4cccc(F)c4)ncnc32)cc1	38.7*	3.6	-0.1	1.5
SMILES	TEAD-YAP block	GPR151 ag	FBW7 activator	MITF inh
Nc1ccc(-c2nc3cccnc3s2)cc1	33.6*	-8.0	0.0	-8.9
COc1ccccc1C(=O)Nn1c(-c2ccc(Br)cc2)nc2ccccc2c1=O	7.1	0.0	-0.1	-0.8
O=C(CN1CCC(NC(=O)c2ccco2)CC1)Nc1ccccc1F	0.8	1.0	-0.2	-3.0
N=C1/C(=C/c2ccc(OCc3ccc4c(c3)OCO4)c(Cl)c2)C(=O)N=C2SC=CN12	39.4*	-4.6	0.1	-5.1
NC(=O)SCC(=O)Nc1ccc(Br)cc1	-1.4	-1.3	-0.3	-4.7
Cc1ncn(-c2ccc(Nc3ncc4cccc(-c5ccccn5)c4n3)cc2)n1	42.1*	-0.1	-0.2	22.5
COc1ccc(OC)c(NC(=O)c2c(NCc3ccc(C)o3)sc3c2CCCC3)c1	3.9	2.7	-0.2	3.5
CCN(CC)Cc1ccc(C(=O)NCc2cnc3ccccc3c2)c(=O)[nH]1	10.5	0.9	-0.1	-8.0
COc1ccc(C(=O)Nc2ccc(OCc3ccccc3)cc2)c(OC)c1	89.7*	-1.4	0.3	14.8
Cc1c(NC(=O)CN(c2ccc3c(c2)OCO3)S(C)(=O)=O)cccc1[N+](=O)[O-]	-5.3	-0.9	-0.1	-12.7
CN(C)c1nc2nonc2nc1Nc1cccc(Cl)c1	75.0*	2.1	-0.1	1.5
CC1CCCN(S(=O)(=O)c2ccc(NC(=O)/C=C/c3ccco3)cc2)C1 (stereo unspecified)	41.2*	-1.5	0.0	-6.0
CC1CCC(=NNC(=O)c2ccc(Cl)cc2)CC1 (stereo unspecified)	-29.4	-0.5	0.0	1.7
CCCN(C(=O)c1coc(=O)c2ccccc12)c1ccccc1C	38.2*	-0.7	0.1	1.3
O=C1c2cccc3c(Oc4ccccc4[N+](=O)[O-])ccc(c23)C(=O)N1n1cnnc1	35.6*	-0.7	-0.1	5.2
COc1ccc(NC(=O)COC(=O)CC2CCCCC2)c([N+](=O)[O-])c1	-1.4	4.0	-0.4	18.5
Cc1ccc(-c2cnn(-c3ccc(C(=O)O)cc3)c2)cc1	42.4*	-11.3	-0.2	-1.5
CC1(C)O[C@@H]2[C@@H](COC3(COS(N)(=O)=O)OC(C)(C)O[C@@H]23)O1 (stereo partly specified)	4.3	-0.8	-0.1	17.3
COc1cc(/C=C(\C#N)C(=O)Nc2ccc(F)cc2)cc([N+](=O)[O-])c1O	36.6*	-0.9	-0.4	-4.6
CCC(C)C(=O)Nc1nc2c(s1)C(=O)CC(C(=O)N(C)C(C)C)C2 (stereo unspecified)	-28.7	-1.5	0.2	8.0
COC(=O)c1c(NC(=O)c2ccc(S(=O)(=O)N3CCCC(C)C3)cc2)sc2c1CCN(C(C)C)C2 (stereo unspecified)	-0.3	0.5	-0.1	-14.6
O=c1c(-c2nncn2-c2ccccc2)coc2c(O)c(O)ccc12	-2.0	-1.8	-0.5	53.1*
Cc1cc(CSC(=N)N)c(O)c(C(C)(C)C)n1	6.6	1.0	-0.1	10.3
Cc1cc(NS(=O)(=O)c2ccc(Cl)cc2)nn1CC(=O)NCc1ccco1	-8.3	1.0	-0.3	-1.2
Oc1ccc(CCNc2nc(Nc3nccc4ccccc34)nc3c2ncn3-c2ccsc2)cc1	66.3*	1.3	0.1	10.1
c1ccc2c(c1)nc1n(CCN3CCCCC3)cnn21	-5.7	-1.1	2.1*	19.0
N#Cc1nc(COc2ccc(Br)cc2)oc1NCc1ccco1	6.0	1.3	22.9*	5.0

Source: PubChem BioAssay
